The values that follow come from PubChem BioAssay (NCATS).

For one test, the system named is Hek293T. Put plainly: Primary qHTS to identify gynecologic anti-cancer compounds using libraries of approved drugs and bioactive compounds (AID 1345084). Also: nearly all actives have a fitted effect of over 55% in size. Particulars: Gynecologic cancer cell panel viability, ATPlite luminescence, 48 h, control line for the selectivity index; series mostly up to 57.5 µM. Put shortly: (§1)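 Five-concentration response, 48 h; readout is ATP-driven luciferase luminescence.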
On the technique in general: Quantitative high-throughput screening tests each substance at several concentrations.

In a further test the test system is JEG-3. Described as above. To be noted: Gynecologic cancer cell panel viability, ATPlite luminescence, 48 h; series mostly up to 57.5 µM. Put shortly:
as §1
In general terms: Cellular ATP, detected with luciferase, serves as a proxy for viable cell number.

The subject of the next test is OV90. Described as above. Particulars: Gynecologic cancer cell panel viability, ATPlite luminescence, 48 h; series mostly up to 57.5 µM. The procedure, abridged:
as §1

In the next test the test system is PA-1. Described as above. Particulars: Gynecologic cancer cell panel viability, ATPlite luminescence, 48 h; series mostly up to 57.5 µM. The procedure, abridged:
as §1

The next test has as its system SKOV3. The test is described as above. Particulars: Gynecologic cancer cell panel viability, ATPlite luminescence, 48 h; series mostly up to 57.5 µM. The procedure, abridged: as §1
In the next test the test system is Tov112D. The test is described as above. To be noted: Gynecologic cancer cell panel viability, ATPlite luminescence, 48 h; series mostly up to 57.5 µM. Put shortly:
as §1

Test [1] is described as follows: Drug repurposing screens with cells derived from glioblastoma tumor samples (AID 1345199). Also: nearly all actives have a fitted effect of over 40% in size. To be noted: GBM patient neurospheres viability, ATP luminescence, 48 h. The procedure, abridged:
(§2)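 Four patient lines of CD133+ GBM neurospheres were screened at several concentrations; hits were retested in those lines plus three slower-growing GBM lines, using 48-hour treatment and ATP-based viability.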

Another test has as its system astro. The test is described as above. Particulars: viability, ATP luminescence, 48 h; series mostly up to 45.9 µM. The procedure, abridged:
as §2

The subject of a further test is HeLa. Briefly: Primary qHTS to identify gynecologic anti-cancer compounds using libraries of approved drugs and bioactive compounds (AID 1345084). Also: nearly all actives have a fitted effect of over 55% in size. To be noted: Gynecologic cancer cell panel viability, ATPlite luminescence, 48 h; series mostly up to 57.5 µM. The procedure, abridged:
as §1

The test system of the next test is Tov-21-G. The description is as above. Particulars: Gynecologic cancer cell panel viability, ATPlite luminescence, 48 h; series mostly up to 57.5 µM. Put shortly: as §1
[2] abbreviates: at 46.1 µM (top of the series), tumour line C.
Setting [3] is: at 45.9 µM (top of the series), tumour line B.
[4] abbreviates: at 45.9 µM (top of the series), tumour line D.
Where [5] appears, read: at 46 µM (top of the series), tumour line A.
[6] abbreviates: at 20 µM (top of the series), tumour line C.
Setting [7] is: at 21.2 µM (top of the series), tumour line B.
Where [8] appears, read: at 21.2 µM (top of the series), tumour line D.
Where [9] appears, read: at 21.3 µM (top of the series), tumour line A.

Each structure is given as a SMILES string. Where “and” joins values, the source holds several entries; their conditions need not be identical. Equal entries are not always repeated. Records with an inconclusive call do not appear. Where a structure was tested more than once in an assay, its records may differ in their call. Values without a mark were called inactive. Calls of active or inactive are those of the source. Calls follow the shape of the dose curve; as a rule, active = well fitted curve in the direction sought with a large enough effect; inconclusive = small, poorly fitted or top-dose-only effect, or another doubt; inactive = no such curve, though single readings can be large; an effect the other way counts as inactive or inconclusive.
% is scaled to controls: 0 for no effect and ±100 for the full control effect; potency is read from the fitted curve at half-maximal effect.

As for `CCN(CC)CCNC(=O)c1c(C)[nH]c(/C=C2\C(=O)Nc3ccc(F)cc32)c1C`, the Potency result with Hek293T, in the test on JEG-3 and in the test on Tov112D was “inactive” in each case. For the same compound, the Potency with OV90 was 10 µM (active); with PA-1, 10 µM (active); in the test with SKOV3, 8.91 µM (active); in test [1] (tumour line A) it was 11.2 µM (active); in [1] (tumour line D), 28.2 µM (active); with astro, 12.6 µM (active). For the same compound, the activity, negative = cell killing in test [1] (setting [2]) was 3.12%.

`Nc1cc(=O)[nH]c(N)n1`: the Potency entry in the test with HeLa, in the test on Hek293T, in the test on JEG-3, in the test with OV90, in the test on SKOV3 and in the test on Tov-21-G was “inactive” each time. Further, the Potency result in the test on Tov112D and in the test with astro was “inactive” throughout. Also, the activity, negative = cell killing in [1] (setting [3]) was 1%; in test [1] (setting [4]), -2.29%; in test [1] (setting [5]), -24.4%; in test [1] (setting [2]), 6.18%.

In the case of `CCN(CC)CCCC(C)Nc1c2ccc(Cl)cc2nc2ccc(OC)cc12` (configuration not stated), the Potency entry with HeLa and with Tov112D was “inactive” throughout. For the same compound, the Potency was 8.91 µM (active) in the test on OV90 and 20 µM (active) with astro.

As for `NS(=O)(=O)c1cc2c(cc1C(F)(F)F)NC(Cc1ccccc1)NS2(=O)=O` (configuration not stated), the Potency entry in the test on HeLa, with Hek293T, in the test with JEG-3, with PA-1, with SKOV3 and in the test on Tov-21-G was “inactive” throughout. Also, the Potency result in the test with Tov112D and in the test on astro was “inactive” throughout. For the same compound, the activity, negative = cell killing was -4.97% in test [1] (setting [6]), -2.05% in [1] (setting [7]), -0.808% in test [1] (setting [8]) and -15.9% in test [1] (setting [9]).

In the case of `CN(C)CCN(Cc1ccccc1)c1ccccn1`, the Potency entry in the test on HeLa, with JEG-3, in the test on OV90, in the test on PA-1, in the test with SKOV3 and in the test on Tov-21-G was “inactive” in each case. Also, the Potency result in the test with Tov112D and with astro was “inactive” in each case. For the same compound, the activity, negative = cell killing in [1] (setting [3]) was -8.05%; in [1] (setting [2]), -4.16%. In addition, in test [1] (tumour line A), the Potency is 5.62 µM (active).

Take `CN(C)CCCO[C@@H]1[C@H]2OC(C)(C)O[C@H]2O[C@@H]1C(O)CO` (some centres not stated): the Potency result in the test on HeLa, with JEG-3, in the test on OV90, with PA-1, with SKOV3 and with Tov-21-G was “inactive” each time. The Potency result in the test on Tov112D and with astro was “inactive” throughout. Besides, the activity, negative = cell killing in test [1] (setting [3]) was -1.76%; in test [1] (setting [4]) it was -18.3%; in test [1] (setting [2]) it was -10.9%.

For `CC[C@H]1CN2CCc3cc(OC)c(OC)cc3[C@@H]2C[C@@H]1C[C@H]1NCCc2cc(OC)c(OC)cc21`, the Potency in the test on HeLa is 398 nM (active); in the test with Hek293T, 282 nM (active); with JEG-3 it was 11.2 µM (active); with Tov-21-G, 3.55 µM (active); in the test on Tov112D, 0.355 µM (active).

Regarding `[Cl][In]([Cl])[Cl]`, the Potency entry in the test with HeLa, in the test on JEG-3, in the test on OV90, in the test with PA-1, in the test with SKOV3 and with Tov-21-G was “inactive” each time. Further, the Potency entry in the test with Tov112D and in the test on astro was “inactive” throughout.

As for `Cc1ccc2nc(N)[nH]c(=O)c2c1Sc1ccncc1`, the Potency entry with Hek293T, in the test on OV90, in the test with PA-1, with SKOV3 and in the test on Tov-21-G was “inactive” throughout. In addition, the figures for the Potency with JEG-3 and in the test with Tov112D were 6.31 µM (active) and 3.55 µM (active), respectively.

Take `CSc1ccc2c(c1)C(N1CCN(C)CC1)Cc1ccccc1S2` (configuration not stated): the Potency entry in the test on HeLa, in the test with Hek293T, in the test on JEG-3, with PA-1, in the test with Tov-21-G and with Tov112D was “inactive” each time. Also, the Potency in the test on astro is 20 µM (active).

Regarding `CC[N+](CC)(CC)CCOc1ccc(/C=C/c2ccccc2)cc1`, the Potency is 31.6 µM (active) in the test with JEG-3; 17.8 µM (active) in the test on OV90; 2.51 µM (active) in the test with PA-1; 10 µM (active) with SKOV3; 25.1 µM (active) in the test with Tov-21-G.

For the compound `CCOC(=O)c1ccc(O)cc1`, the Potency entry in the test on HeLa, with Hek293T, in the test on JEG-3, in the test on OV90, with PA-1 and in the test on Tov-21-G was “inactive” throughout. Further, the Potency result in the test on Tov112D and in the test on astro was “inactive” throughout. The activity, negative = cell killing in [1] (setting [3]) was -7.74%; in test [1] (setting [4]) it was 6.74%; in [1] (setting [2]) it was -0.513%.

`OCCN1CCN(CCCN2c3ccccc3Sc3ccc(Cl)cc32)CC1`: in the test with HeLa, the Potency entry was “inactive”. Also, the Potency was 15.8 µM (active) with OV90; 28.2 µM (active) in the test on SKOV3; 25.1 µM (active) in the test with Tov112D; 3.16 µM (active) in [1] (tumour line A); 8.91 µM (active) in test [1] (tumour line B); 10 µM (active) in test [1] (tumour line D). For the same compound, the activity, negative = cell killing in test [1] (setting [6]) was -18%.

`NC1[C@H]2CN(c3nc4c(cc3F)c(=O)c(C(=O)O)cn4-c3ccc(F)cc3F)C[C@@H]12` (some centres not stated): the Potency entry in the test with JEG-3, with OV90 and in the test on Tov112D was “inactive” each time. For the same compound, the activity, negative = cell killing in test [1] (setting [3]) was -29.1%.

As for `C/C(=C(\CCOP(=O)(O)O)SC(=O)c1ccccc1)N(C=O)Cc1cnc(C)nc1N`, the activity change, negative = cytotoxicity with HeLa is 3.42% [at 6.55 µM]; with Hek293T it was -6.19% [at 6.55 µM]; in the test with JEG-3, -14.5% [at 6.55 µM]; with PA-1, 12.8% [at 6.55 µM]; with SKOV3 it was 16.3% [at 6.55 µM]; in the test with Tov-21-G, 4.62% [at 6.55 µM]. Besides, the activity change, negative = cytotoxicity with Tov112D was 5.69% [at 6.55 µM]. Moreover, the activity, negative = cell killing in test [1] (setting [6]) was -2.37%; in test [1] (setting [7]), 1.9%; in [1] (setting [8]), -14.8%; in test [1] (setting [9]), -14%. The Potency result with astro is “inactive”.

In the case of `CN(C)CCCN1c2ccccc2Sc2ccc(Cl)cc21`, the activity, negative = cell killing in [1] (setting [2]) is -4.19%. Further, the Potency in test [1] (tumour line A) is 3.98 µM (active); in test [1] (tumour line B), 15.8 µM (active); in [1] (tumour line D), 20 µM (active); in the test with astro it was 12.6 µM (active).

For `Oc1cn2c(n1)Nc1ccc(Cl)c(Cl)c1C2`, the Potency entry in the test with JEG-3, in the test with OV90, with SKOV3, in the test on Tov-21-G, in the test on Tov112D and with astro was “inactive” in each case. In addition, the Potency in the test with PA-1 was 0.355 µM (active). Also, the activity, negative = cell killing in [1] (setting [4]) is -7.52%; in test [1] (setting [2]), -8.47% and 1.08%.

Take `CC(=O)O[C@@]12CO[C@@H]1C[C@H](O)[C@@]1(C)C(=O)[C@H](O)C3=C(C)[C@@H](OC(=O)[C@H](O)[C@@H](NC(=O)OC(C)(C)C)c4ccccc4)C[C@@](O)([C@@H](OC(=O)c4ccccc4)[C@H]21)C3(C)C`: the Potency entry in the test with Hek293T, in the test on JEG-3, in the test with OV90 and in the test with Tov112D was “inactive” in each case. In addition, the activity, negative = cell killing is -12.5% and -11.2% in test [1] (setting [3]); -11.2% and -24.9% in [1] (setting [4]). Also, the Potency in test [1] (tumour line A) is 10 µM (active).

Take `CSc1ccc2c(c1)N(CCC1CCCCN1C)c1ccccc1S2` (configuration not stated): the Potency entry in the test on HeLa and with Hek293T was “inactive” throughout. For the same compound, the Potency is 28.2 µM (active) in the test on Tov112D; 2.82 µM (active) in [1] (tumour line A); 20 µM (active) in [1] (tumour line B); 5.01 µM (active) in [1] (tumour line D); 20 µM (active) with astro. The activity, negative = cell killing in [1] (setting [2]) is -0.209%.

In the case of `CN(C)CCCN1c2ccccc2CCc2ccccc21`, the Potency result in the test on JEG-3 was “inactive”. For the same compound, the activity, negative = cell killing in test [1] (setting [2]) is -2.23%. In addition, the Potency in [1] (tumour line A) was 4.47 µM (active); in test [1] (tumour line D) it was 12.6 µM (active).

Take `CC1(C)CO[C@@H](CC(=O)O)CN1`: the Potency entry with HeLa, with JEG-3, in the test with OV90, in the test with PA-1, with SKOV3 and with Tov-21-G was “inactive” in each case. The Potency result with Tov112D and with astro was “inactive” each time. Besides, the activity, negative = cell killing in test [1] (setting [3]) is -8.88%; in test [1] (setting [4]) it was -5.5%; in test [1] (setting [5]), -28.2%; in test [1] (setting [2]), -15.1%.
